Source: PubChem BioAssay
Several values for one entry are separate records, joined by “and”; a condition that tells them apart may be missing. Equal values may be shown once. Activity calls are given as the source filed them. No rule for the calls is given here.

Assay: circadian clock period modulators, cell-based, LOPAC library, luminescence reporter (AID 2774);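 also: values are relative to mean of DMSO wells on each plate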
Conditions: circadian reporter cells, at 7 µM, actives lie on both sides

Period change, inactive:
N=c1nc(N2CCCCC2)cc(N)n1O -0.045 h
CC(C)NCC(O)COc1cccc2[nH]ccc12 (stereo not drawn) 0.015 h
CN(C)C(=O)C(CCN1CCC(O)(c2ccc(Cl)cc2)CC1)(c1ccccc1)c1ccccc1 -0.235 h
CCCC(CCC)C(=O)O 0.1 h
COc1cc(Cc2cnc(N)nc2N)cc(OC)c1OC 0.055 h
COC(=O)C1=C(C)NC(C)=C(C(=O)OCCN(C)Cc2ccccc2)C1c1cccc([N+](=O)[O-])c1 (stereo not drawn) -0.09 h
O=C(CCCN1CCC(O)(c2ccc(Cl)cc2)CC1)c1ccc(F)cc1 0.015 h
CC(C)(C)NCC(O)c1ccc(O)c(CO)c1 (stereo not drawn) -0.055 hour and -0.15 hour
COc1ccc2cc([C@H](C)C(=O)O)ccc2c1 -0.095 h
CN/C(=C\[N+](=O)[O-])NCCSCc1ccc(CN(C)C)o1 0.16 h
CNCCCN1c2ccccc2CCc2ccccc21 -0.04 h
CN1C(=O)CC[C@H]1c1cccnc1 0.1 h
O=C(O)CCc1nc(-c2ccccc2)c(-c2ccccc2)o1 0.145 h
CC(C)OC(=O)C(C)(C)Oc1ccc(C(=O)c2ccc(Cl)cc2)cc1 0.08 h
CC(C(=O)O)c1cccc(C(=O)c2ccccc2)c1 (stereo not drawn) -0.125 h
CN1CCN(C2=Nc3cc(Cl)ccc3Nc3ccccc32)CC1 0.13 h
Oc1ccc(O)cc1 -0.06 h
COC(=O)C1=C(C)NC(C)=C(C(=O)OC)C1c1ccccc1[N+](=O)[O-] -0.175 h
